± gives the standard deviation.

This test concerns OVCAR-3-derived ovarian cancer stem-like cells (spheroids). In words: cell growth relative to untreated control; higher = more growth (less inhibition). The following applies: 2.29 µM; 96 h. In outline:
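After trypsin dissociation, OVCAR-3 spheroid-derived stem-like cells were placed in ultra-low attachment 96-well plates at 50,000 cells/mL in stem cell medium and preincubated for 24 h. Treatment at 2.29 uM followed for 96 h at 37°C, 5% CO2, with 4 replicate wells per compound. A 4 h TOX8 resazurin fluorescence read (ex 560/em 590 nm) gave viability, from which percent growth relative to untreated wells was derived after blank subtraction and Grubbs outlier removal.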
The compound `Nc1ccc2c(c1)S(=O)(=O)c1cc(N)ccc1-2` came in with a cell growth of 112 ± 21%.
The compound `Cc1ccc(N=N/C(=N\NC(=O)c2ccc(C)cc2)c2ccc(N(CCC#N)CCC#N)cc2C)cc1` gave a cell growth of 74.4 ± 26%.
With `COc1ccc(C2=Nc3ccccc3SC(C)C2)cc1` (centres undefined) the figure was 91.1 ± 17%; with `Cc1ccc(S(=O)(=O)ON=C2CC(c3ccccc3)N(C)C(c3ccccc3)C2)cc1` (centres undefined), 96.7 ± 22%.
The compound `O=C(Nc1ccccc1-c1nn(C(=S)Nc2ccccc2)c(=S)n(C(=S)Nc2ccccc2)c1=O)C(F)(F)F` came in with a cell growth of 84.8 ± 15%.
With `C=C1C(=O)C23CC[C@@H]4C(C)(C(=O)OC)CCCC4(C)[C@@H]2CCC1(O)C3` (some centres undefined) the figure was 13 ± 5.5%.
The compound `O=[N+]([O-])c1ccc2oc(=Nc3ccccc3)c(Nc3ccccc3)nc2c1` showed a cell growth of 101 ± 11%.
With `CCOC(=O)CNC(=O)NC12CC3CC(CC(C3)C1)C2` the figure was 95.4 ± 18%.
For `CN(C)CCNC(=O)c1cccc2[nH]c(-c3ccncc3)nc12`, the cell growth is 96.5 ± 22%.
In the case of `CC(=O)OC[C@H]1O[C@@H](NC(=O)N(CCCl)N=O)[C@H](OC(C)=O)[C@@H](OC(C)=O)[C@@H]1OC(C)=O`, the cell growth worked out at 115 ± 15%.
Turning to `CN(C)c1ccc(/C=C/C(=O)[O-])cc1.CN(C)c1ccc(/C=C/C(=O)[O-])cc1.[Cu+2]`, the cell growth is 97.6 ± 39%.
In turn, `CC(=O)[O][Hg].c1ccc2c(c1)ccc1ccccc12` showed a cell growth of 132 ± 32%.
`Nc1nc(=S)c2ncn([C@@H]3C[C@H](O)[C@@H](CO)O3)c2[nH]1` gave a cell growth of 110 ± 13%.
Turning to `CC1=C/C(=N\OCC(=O)O)CC(c2ccc(C(C)C)cc2)C1` (centres undefined), the cell growth turned out to be 12.4 ± 5%.
For `C=C1CC(COc2cc(=O)oc3ccccc23)(c2ccccc2)OC1=O` (centres undefined) the value was 76.3 ± 22%.
Regarding `N#Cc1ccccc1NC(=O)C(=O)C(C(=O)c1ccccc1F)C1OC(=O)c2ccccc21` (centres undefined), the cell growth was 98.8 ± 24%.
For `CCCCCCCCCCCCCCCCOP(=O)([O-])OCC[N+](C)(C)C` the value was 85.9 ± 16%.
Compound `Cc1ccc(C)c(NC(=O)C(=O)C(C(=O)c2ccc3ccccc3c2)C2OC(=O)c3ccccc32)c1` (centres undefined) registered a cell growth of 121 ± 78%.
In the case of `COc1cc2c(c(O)c1OC)-c1c(cc(OC)c(OC)c1OC)C[C@@H](C)[C@@H](C)C2`, the cell growth was 82 ± 20%.
For `C/C(NNC(=O)c1ccccc1O)=C1\C=Nc2ccccc2S1`, the cell growth came out at 16 ± 5.3%.
On to `CCN(CC)CCOc1ccc(C(O)(Cc2ccc(OC)cc2)c2ccccc2)cc1` (centres undefined), for which the cell growth amounted to 118 ± 40%.
For `COc1cc2oc3cc(=O)cc4oc(-c5ccccc5)cc(c2c2c1CCC(c1ccccc1)O2)c43` (centres undefined) the value was 150 ± 80%; for `Cc1c2oc3c(C)ccc(C(=O)N[C@@H]4C(=O)N[C@H](C(C)C)C(=O)N5CCC[C@H]5C(=O)N(C)CC(=O)N(C)[C@@H](C(C)C)C(=O)O[C@@H]4C)c3nc-2c(C(=O)N[C@@H]2C(=O)N[C@H](C(C)C)C(=O)N3CCC[C@H]3C(=O)N(C)CC(=O)N(C)[C@@H](C(C)C)C(=O)O[C@@H]2C)c(N)c1=O`, 8.44 ± 3.9%.
In the case of `CNC(=S)N/N=C/c1ccc([N+](=O)[O-])s1`, the cell growth was 87.9 ± 21%.
The compound `Cc1c(Cl)cccc1NC(=O)c1cccc([N+](=O)[O-])c1O` registered a cell growth of 106 ± 20%.
`COc1cc2oc(=O)cc(C)c2cc1[N+](=O)[O-]` showed a cell growth of 137 ± 45%.
`Cc1cc(-c2nc3ccccc3s2)ccc1N` yielded a cell growth of 73.6 ± 9%.
The compound `CCN(CC)CCNc1ccc2nc(C)n3c4ccc(OC)cc4c(=O)c1c23` displayed a cell growth of 34.8 ± 9.9%.
`O=C1c2ccccc2C(=O)c2sc(Nc3ccc(Cl)c(Cl)c3)nc21` yielded a cell growth of 9.6 ± 7%.
In the case of `C[C@H]1O[C@@H](c2ccc3c(c2O)C(=O)C2=C(C3=O)[C@@]3(O)C(=O)C[C@](C)(O)C[C@@]3(O)C=C2)C[C@@H](O)[C@@H]1O`, the cell growth amounted to 62.7 ± 8.2%.
Regarding `Cn1c(=O)c2nc3sc4c(n3c2n(C)c1=O)C(=O)c1ccccc1C4=O`, the cell growth was found to be 115 ± 20%.
`Cc1c(C(=O)C/C(=N\O)C(=O)Nc2cc(Cl)c(Cl)cc2Cl)[n+](=O)c2ccccc2n1[O-]` showed a cell growth of 68.5 ± 17%.
`CCOC(=O)/C=C/c1c(C)[nH]c(=O)[nH]c1=O`: the cell growth is 91.2 ± 25%.
For `C/C(=N\Nc1nc2ccccc2s1)c1ccncn1` the value was 30.8 ± 7.4%; for `COc1cc(/C=C/C(=O)CC(=O)/C=C/c2ccc(O)c(OC)c2)ccc1O`, 89 ± 24%.
With `O=C(O)c1ccc(NC(c2ccccc2)c2ccc3cccnc3c2O)cc1` (centres undefined) the figure was 89.7 ± 46%; with `CCOC(=O)NC(Nc1ccc(F)cc1)(C(=O)OCC)C(F)(F)F` (centres undefined), 199 ± 130%.
The compound `CC[C@H](C)C(=O)O[C@H]1CCC=C2C=C[C@H](C)[C@H](CC[C@@H]3C[C@@H](O)CC(=O)O3)[C@H]21` gave a cell growth of 135 ± 25%.
The compound `CCSC(=O)N1c2ccc(OC)cc2C=CC1C#N` (centres undefined) gave a cell growth of 52.9 ± 11%.
